GLP1R ag = agonists of human GLP-1 receptor; P43220; HEK293 GLP-1R CRE-luciferase, luminescence, 4-6 h; cells express a hypersensitive GLP-1R form; Potency, µM (doses to about 45.6 µM), usual class: activators; 0.007% of 380,000 active; AID 624172
12-LOX inh = ALOX12 (human) lipoxygenase inhibition; purified 12hLO, xylenol orange hydroperoxide absorbance; Potency, µM (doses to about 108 µM), usual class: inhibitors; P18054; 1.1% of 580,000 active
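Purified human 12hLO (150 nM final) in 25 mM Hepes, 0.01% Triton X-100, pH 7.0 was preincubated 15 min at room temperature with compound. Then 40 uM arachidonic acid was added, 30 min. Hydroperoxide was read by Fe-XO absorbance ratio 573/405 nm.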
GRP78 ERSR act = induces the endoplasmic reticulum stress response in human glioma cells; U87-MG GRP78 promoter luciferase reporter, 16 h; Potency, µM, most hits filed as activators; 0.02% of 420,000 active; further: series mostly up to about 76 µM; nearly all actives have a fitted effect of over 35% in size
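Stably transfected U87-MG human glioma cells carrying a GRP78-based luminescent sensor were seeded at 1000 cells/well, pin-dosed with compounds and incubated 16 h. Luciferase reagent was then added, and end-point luminescence was read after 10 min at room temperature.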
GLS inh = blocks human kidney-isoform glutaminase activity. 0.21% of 410,000 active. GLS enzymatic activity, qHTS titration. Potency, µM (titrated, usually from 45.5 µM), most hits filed as inhibitors
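Glutamate formation by hKGA was monitored fluorometrically using coupled glutamate oxidase, HRP and Amplex Red. Substrate was added as 1 mM L-glutamine solution; incubation was 30 min at RT after an initial read.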
PTHR1 agonist = PTHR1 (human) receptor agonism; 0.075% of 410,000 active; Potency, µM (series often up to 115 µM), hits mostly activators; AID 743266; Q03431; HEK293 GP2 PTHR1 cells, GloSensor cAMP luminescence, 1 h; further: nearly all actives have a fitted effect of over 55% in size
Target sequence (Q03431 whole entry, looked up): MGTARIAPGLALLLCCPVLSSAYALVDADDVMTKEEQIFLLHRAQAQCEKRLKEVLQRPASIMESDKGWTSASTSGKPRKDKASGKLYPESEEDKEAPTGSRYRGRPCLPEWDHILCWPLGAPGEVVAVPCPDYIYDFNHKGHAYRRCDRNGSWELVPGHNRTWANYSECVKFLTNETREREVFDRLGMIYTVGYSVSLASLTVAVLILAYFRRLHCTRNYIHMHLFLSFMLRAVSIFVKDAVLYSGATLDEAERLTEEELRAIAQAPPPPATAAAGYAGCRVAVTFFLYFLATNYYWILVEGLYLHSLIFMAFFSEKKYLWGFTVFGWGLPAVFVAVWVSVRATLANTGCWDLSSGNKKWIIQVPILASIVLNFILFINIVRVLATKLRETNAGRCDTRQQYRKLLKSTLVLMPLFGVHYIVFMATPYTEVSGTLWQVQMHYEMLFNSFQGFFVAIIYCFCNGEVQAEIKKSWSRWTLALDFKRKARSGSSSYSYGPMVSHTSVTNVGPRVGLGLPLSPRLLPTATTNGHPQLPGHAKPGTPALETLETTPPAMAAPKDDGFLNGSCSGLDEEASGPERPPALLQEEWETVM
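HEK-293-derived GP2 cells expressing PTHR1 and a GloSensor cAMP reporter, 3,000/well, plated overnight, given luciferin plus IBMX (each 0.5 mM as added) for 1 h at 37 °C, then compound for 1 h at 37 °C. Luminescence was read after 15 min at room temperature.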
GLP1R inv ag = GLP-1 receptor (human) inverse agonism. 1.6% of 410,000 active. P43220. HEK293 GLP-1R CRE-luciferase, luminescence, 24 h; GLP-1R form is constitutively active. Potency, µM (highest dose often 38.3 µM), hits mostly inhibitors; further: nearly all actives have a fitted effect of over 55% in size
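Constitutively active GLP-1R drives a cAMP-responsive luciferase in stably transfected HEK293 cells; test compounds are added after overnight (12 h) attachment and left 24 hr, and signal loss in luminescence marks inhibition.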
Of the large screens only hits and unclear results are named; the others gave an inactive call; ! = a repeat was not active. A selection: hits, their analogues and other compounds. The true share with any hit is near 2.3%. The call rests on the fitted dose curve; in most records, active means well fitted curve in the direction sought with a large enough effect; inconclusive means small, poorly fitted or top-dose-only effect, or another doubt; inactive means no such curve, though single readings can be large; an effect the other way counts as inactive or inconclusive.

O=c1cc(-c2ccc(O)c(O)c2)oc2cc(O)cc(O)c12	12-LOX inh 10µM!, GRP78 ERSR act inconclusive, GLS inh inconclusive
Cc1nc(-c2ccccc2Br)cc([C@H]2CN3CC[C@H]2C[C@@H]3CNC(=O)Nc2ccccc2)n1	12-LOX inh 11µM (no result: GLP1R ag, GRP78 ERSR act, GLS inh, PTHR1 agonist, GLP1R inv ag)
CC(=O)NC[C@H]1C[C@@H]2CCN1C[C@@H]2c1cc(-c2cccs2)nc(C)n1	none (no result: GLP1R ag, GRP78 ERSR act, GLS inh, PTHR1 agonist, GLP1R inv ag)
CN1CC(C(=O)c2ccc(Cl)cc2)C(c2ccc(Cl)cc2Cl)C1 (centres undefined)	GLP1R inv ag 8.9µM
Cc1ccc(C(=O)N2[C@H]3CC[C@@H]2c2cnc(-c4ccccc4)nc2C3)cn1	none (no result: GLP1R ag, GRP78 ERSR act, GLS inh, PTHR1 agonist, GLP1R inv ag)
Cc1ccc2c(c1)NP(=S)(Oc1ccccc1)N2 (centres undefined)	GLS inh inconclusive
Cc1ccc(-n2c(/C=C/c3ccc(Br)s3)nc3ccccc3c2=O)cc1C	GLP1R inv ag 11µM (no result: GLP1R ag)
COc1cc2c(cc1OCc1ccc(Cl)cc1)N(Cc1ccccc1)CC21CCN(C(C)=O)CC1	12-LOX inh 32µM (no result: GLP1R ag, GRP78 ERSR act, GLS inh, PTHR1 agonist, GLP1R inv ag)
CC(C)[C@H]1C(=O)N[C@H](CO)Cc2c[nH]c3cccc(c23)N1C	12-LOX inh 40µM (no result: GLP1R ag, GRP78 ERSR act, GLS inh, PTHR1 agonist, GLP1R inv ag)
Cc1ccc(/C(CSc2nccn2-c2ncc(C(F)(F)F)cc2Cl)=N\O)cc1	12-LOX inh inconclusive, GLP1R inv ag 3.5µM
O=C(O)C1=NOC2CN(Cc3cncs3)CC12 (centres undefined)	12-LOX inh 13µM (no result: GLP1R ag, GRP78 ERSR act, GLS inh, PTHR1 agonist, GLP1R inv ag)
C=CCN(C)C(=O)[C@H]1CN2CCC1C[C@@H]2Cn1cc(-c2ccccc2)nn1 (some centres undefined)	none (no result: GLP1R ag, GRP78 ERSR act, GLS inh, PTHR1 agonist, GLP1R inv ag)
COc1cc2c(cc1OCc1ccccc1)N(C(=O)CC(C)C)CC21CCN(C)CC1	none (no result: GLP1R ag, GRP78 ERSR act, GLS inh, PTHR1 agonist, GLP1R inv ag)
Cn1c(O)c(C=NC2CC3CCC2(C)C3(C)C)c(=O)[nH]c1=O (centres undefined)	none
CCC(C)NC(=O)c1c(N)n(CC2CCCO2)c2nc3ccccc3nc12 (centres undefined)	12-LOX inh inconclusive, GLP1R inv ag 7.9µM
O=c1c2ccccc2nc(/C=C/c2cccnc2)n1Cc1ccccc1	12-LOX inh inconclusive, GLS inh inconclusive, GLP1R inv ag 5µM
O=C1CSC(c2ccc(F)cc2F)c2cn[nH]c2N1 (centres undefined)	none (no result: GLP1R ag, GRP78 ERSR act, GLS inh, PTHR1 agonist, GLP1R inv ag)
CCN(CC)C[C@H]1CN2CC[C@H]1C[C@@H]2CNC(=O)NC(C)C	none (no result: GLP1R ag, GRP78 ERSR act, GLS inh, PTHR1 agonist, GLP1R inv ag)
O=c1c2ccccc2nc(/C=C\c2cccc(Br)c2)n1-c1ccc(O)cc1	none (no result: GLP1R ag)
Cc1c(O)c(O)cc2c1CC=C1[C@]3(C)CC[C@]4(C)CC[C@@](C)(C(=O)O)CC4[C@]3(C)CC[C@]12C (some centres undefined)	none (no result: GLP1R ag, 12-LOX inh, GLS inh, PTHR1 agonist, GLP1R inv ag)
CCC(CC)c1cc([C@H]2CN3CC[C@H]2C[C@@H]3CNC(=O)c2cccs2)nc(-c2ccncc2)n1	none (no result: GLP1R ag, GRP78 ERSR act, GLS inh, PTHR1 agonist, GLP1R inv ag)
COc1ccccc1-c1cc([C@H]2CN3CC[C@H]2C[C@@H]3COC(=O)Nc2ccc(C(C)C)cc2)nc(C)n1	12-LOX inh 45µM (no result: GLP1R ag, GRP78 ERSR act, GLS inh, PTHR1 agonist, GLP1R inv ag)
CC(C)CCNC(=O)c1c(N)n(CC2CCCO2)c2nc3ccccc3nc12 (centres undefined)	12-LOX inh inconclusive, GLP1R inv ag inconclusive
Cc1nc(-c2ccc(N(C)C)cc2)cc([C@H]2CN3CC[C@H]2C[C@@H]3CNCc2cccc(C#N)c2)n1	none (no result: GLP1R ag, GRP78 ERSR act, GLS inh, PTHR1 agonist, GLP1R inv ag)
CCCCN1CCC2(COC(=O)N2c2ccncc2)C1 (centres undefined)	none (no result: GLP1R ag, GRP78 ERSR act, GLS inh, PTHR1 agonist, GLP1R inv ag)
CCC1C(c2ccccc2)NC(c2ccccc2)CC1(O)c1ccc(F)cc1 (centres undefined)	GLP1R inv ag 11µM
O=C1/C(=C\c2ccc(F)cc2)N2CCC1CC2	none (no result: GLP1R ag, GRP78 ERSR act, GLS inh, PTHR1 agonist, GLP1R inv ag)
CCOP(=O)(Nc1ccc2c(c1)C(=NNC(N)=S)c1ccccc1-2)OCC	12-LOX inh 22µM, GLP1R inv ag inconclusive
COc1ccc(-c2cc([C@H]3CN4CC[C@H]3C[C@@H]4CNC(=O)C3CCC3)nc(C)n2)cc1OC	none (no result: GLP1R ag, GRP78 ERSR act, GLS inh, PTHR1 agonist, GLP1R inv ag)
Cc1nc(-c2ccccc2)cc([C@H]2CN3CC[C@H]2C[C@@H]3CNS(=O)(=O)Cc2ccccc2)n1	none (no result: GLP1R ag, GRP78 ERSR act, GLS inh, PTHR1 agonist, GLP1R inv ag)
COc1ccc(C2CN(C)CC2C(=O)c2ccc(C)cc2)cc1Cl (centres undefined)	GLP1R inv ag 10µM
Cc1ccccc1-n1c(/C=C/c2ccc(O)cc2)nc2ccccc2c1=O	12-LOX inh inconclusive, GLP1R inv ag 11µM (no result: GLP1R ag)
